# Laboratory results as given in PubChem BioAssay AID652054 (National Center for Advancing Translational Sciences (NCATS), 2013).
# Among all 360,000 compounds or so, about 9,100 (2.5%) were called active. About 4% were inconclusive and are not listed. Shown is part of a subset that was picked to be rich in actives. A number with no mark means an inactive call. Cut-off read from the data, not from the text of the source: active = max response below about -50%; inconclusive = no clear call, values can overlap the other calls; inactive = above that.
# Molecular target: D(3) dopamine receptor (Homo sapiens) (UniProt P35462)
# Sequence (P35462 whole entry, looked up): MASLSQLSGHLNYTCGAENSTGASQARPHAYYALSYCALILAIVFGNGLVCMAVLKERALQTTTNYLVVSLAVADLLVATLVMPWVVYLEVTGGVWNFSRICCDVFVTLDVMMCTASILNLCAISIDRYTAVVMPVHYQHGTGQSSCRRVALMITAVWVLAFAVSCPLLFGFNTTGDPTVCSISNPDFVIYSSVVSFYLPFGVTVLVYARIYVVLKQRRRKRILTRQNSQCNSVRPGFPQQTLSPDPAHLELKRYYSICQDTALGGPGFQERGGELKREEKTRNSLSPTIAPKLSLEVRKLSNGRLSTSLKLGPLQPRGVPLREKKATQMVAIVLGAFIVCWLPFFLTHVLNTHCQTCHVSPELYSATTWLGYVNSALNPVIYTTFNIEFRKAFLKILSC
# Assay: qHTS of D3 Dopamine Receptor Antagonist: qHTS
# Settings: D3R cells, DiscoveRx beta-arrestin luminescence, antagonist mode; stronger effect = lower value
# Summary of the method: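 Cells plated overnight at 1500 cells/well, then exposed to library compounds with dopamine controls for 90 minutes at 37 degrees C. DiscoveRx reagent added for 30–60 minutes at room temperature; luminescence read, quantitative HTS format.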
# % is set by controls: 0 for no effect and ±100 for the full control effect.
row,SMILES,"max response, negative = inhibition"
1,COc1ccc(CNC(=O)CN2CCC(n3nnc4cc(F)ccc43)CC2)cc1,-83.8% (active)
2,COc1ccc(C(CNC(=O)c2ccc(S(=O)(=O)Nc3ccccc3C)cc2)N2CCOCC2)cc1 (stereo not drawn),-0.45%
3,CS(=O)(=O)N1CCCCC1c1cc(C(=O)NCc2ccccc2)no1 (stereo not drawn),13.9%
4,CN(CCO)C(=O)c1nc[nH]c1C(=O)N(C)Cc1ccccc1,-16.2%
5,O=C(c1ccc(N2CCCC2=O)cc1)N1CCN(c2ccc(C(F)(F)F)cc2[N+](=O)[O-])CC1,29.2%
6,COc1cc(C(CCN2CCN(c3ccccc3)CC2)c2c(OC)cc(OC)c3ccc(=O)oc23)cc(OC)c1OC (stereo not drawn),-84.7% (active)
7,COC(=O)[C@@]12C[C@@H](CC(=O)N3CCCCC3)C(=O)N(Cc3ccc4c(c3)OCO4)C1=CCC(C)(C)C2,-15.1%
8,O=NN(CCCl)C(=O)NCCc1cccc[n+]1[O-],-1.68%
9,CCCCc1ccc(S(=O)(=O)NC(=O)C2(C)CCN2C(=O)c2c(C)noc2C)cc1 (stereo not drawn),0%
10,O=S1(=O)CC(N2CCN(CCO)CC2)CN1Cc1cn(Cc2ccc(Cl)cc2)nn1 (stereo not drawn),-11.2%
11,Clc1ccc(-n2nnnc2-c2cnc(-c3ccccn3)nc2-c2cccs2)cc1,-60.1% (active)
12,O=C(CC(CC(=O)c1ccccc1)c1ccco1)c1ccccc1,11.4%
13,Cc1ccc(Cc2c(-c3ccccc3)nc3ccc(Cl)cn23)cc1,5.55%
14,Cc1ccc(C(=O)Nc2c(-c3ccccc3)[nH][nH]c2=O)cc1,-20.8%
15,C=CCn1nc(C(=O)OCC)cc1-c1sc(NC(=O)c2ccccc2)nc1C,26.8%
16,CCOC(=O)CNC(=O)CSc1nnc(COc2ccc(Cl)cc2)n1CC,-55.4% (active)
17,CCOc1ccc(NS(=O)(=O)c2ccc(C(=O)NCC(c3ccccc3OC)N3CCCC3)cc2)cc1 (stereo not drawn),-13.6%
18,CN1CCN(c2ccncc2S(=O)(=O)N2CCCC2)CC1,22.6%
19,CC(C)(C(=O)N1CCC1(C)C(=O)NS(=O)(=O)c1ccc(Br)cc1)c1ccccc1 (stereo not drawn),11.9%
20,C[C@@H]1CCCCO[C@H](CN(C)Cc2ccccc2)[C@@H](C)CN([C@H](C)CO)C(=O)c2cc(NS(=O)(=O)c3ccc(Cl)cc3)ccc2O1,-0.783%

row,SMILES,"max response, negative = inhibition"
1,CCN(CC)CCNCc1ccc(OCc2ccc(Cl)nc2)c(OC)c1,-23.1%
2,Cc1cccc(C(=O)NC(=S)N(C)C2CCCCC2)c1,-4.93%
3,CC(=O)N1CCN(Cc2cc(=O)oc3cc(C)ccc23)CC1,10.4%
4,Cc1ccc(C)c(N2CCN(S(=O)(=O)c3ccc4c(c3)oc(=O)n4C)CC2)c1,19.9%
5,Cc1ccc(S(=O)(=O)N[C@H](CO)C(C)C)cc1,-14.1%
6,CCc1nc2c(OCc3ccc(Cl)cc3Cl)cccn2c1N(C)C(=O)C(C)C,-27.6%
7,O=C(NC(=O)N1CCOCC1)c1ccccc1,160%
8,CCOC(=O)[C@]12CCCC=C1N(Cc1cccc3ccccc13)C(=O)[C@H](CC(=O)NCC13CC4CC(CC(C4)C1)C3)C2,-25.2%
9,C[C@@H]1CN([C@@H](C)CO)C(=O)c2cc(NS(C)(=O)=O)ccc2O[C@@H](C)CCCCO[C@H]1CN(C)C(=O)Nc1ccc2c(c1)OCO2,-18.4%
10,Cc1cccc(C)c1Cn1c(C)c(C(=O)NCc2cccc(Cl)c2)sc1=O,-105% (active)
11,CN1CCN(C(=O)c2ccc(NC(=O)c3ccc(Br)o3)cc2)CC1,23.3%
12,CC(=O)Nc1ccc(-c2ccnc3c2CC(C(=O)NC(C)C)O3)cc1 (stereo not drawn),23.5%
13,CC(=O)NC1C(OCc2ccccc2)OC(COC(C)=O)C(OC(C)=O)C1OC(C)=O (stereo not drawn),-50.8% (active)
14,O=C(Nc1ccc2c(c1)OCCO2)C(C1CC1)N1CCC(Cc2ccccc2)CC1 (stereo not drawn),-73.1% (active)
15,COCCCNCCOCCOc1ccc(Cl)cc1Br,-97.1% (active)
16,O=C(c1ccccc1Oc1ccccc1)N1CCN(c2ccc(F)cc2)CC1,11.3%
17,Cc1cc(C#N)c(SCC(N)=O)nc1-c1ccc(F)cc1,9.54%
18,COc1ccc(C(=O)O)cc1S(=O)(=O)NC1CCN(Cc2ccccc2)CC1,8.04%
19,COc1ccc(S(=O)(=O)N2CCN(CC(=O)N3CCNC3=O)CC2)cc1OC,3.73%
20,O=C(Nc1ccc(Cl)cc1)c1csc([C@H]2C[C@H](O)[C@@H](CO)O2)n1,0%

row,SMILES,"max response, negative = inhibition"
1,COCCNc1ncnc2c1ncn2[C@H]1CN(CCN2CCOCC2)C[C@@H](CO)O1,-14.7%
2,COc1ccccc1NC(=O)[C@H](COCc1ccccc1)NC(=O)OC(C)(C)C,13.5%
3,O=C(CSc1nc2cccc(F)c2c(=O)n1-c1ccccc1)Nc1ccc2c(c1)CCC2,-3.93%
4,COc1cccc2c1C(=O)c1c(O)c3c(c(O)c1C2=O)CC(O)(C(C)=NNC(=O)c1ccc(Cl)c(Cl)c1)CC3OC1CC(N)C(O)C(C)O1 (stereo not drawn),-50.5% (active)
5,CCc1ccc(N(CC)c2ncnc3nc[nH]c23)cc1,-11.5%
6,COc1ccc(S(=O)(=O)N2CCC(C(=O)NCCC(=O)NCCc3cccc(F)c3)CC2)cc1,9.47%
7,Cc1ccc(S(=O)(=O)N2C[C@@H](C)[C@]3(C2)[C@H](O)[C@H](OC(=O)NCc2ccccc2)C[C@H]2C(=O)N(c4ccccc4)C(=O)[C@H]23)cc1,18.6%
8,CN(c1ccc(C(=O)NCc2ccccn2)cc1)S(C)(=O)=O,-116% (active)
9,OCC1OC(n2cnc3c(N4CCCC4)ncnc32)C(O)C1O (stereo not drawn),10.4%
10,COc1ncnc2c1ncn2CCCNCCN1CCOCC1,20.7%
11,O=[N+]([O-])c1ccccc1OCCCCN1CCCCC1,-89.3% (active)
12,Cn1cnc(S(=O)(=O)N2C[C@@H](O)COC[C@@H]3O[C@H](CC(=O)NC4CCC4)CC[C@H]32)c1,17.2%
13,OC(c1ccc(Cl)cc1)c1ncc(-c2ccc(Cl)cc2)[nH]1 (stereo not drawn),21.5%
14,O=C(N/N=C/c1cc(Cl)cc([N+](=O)[O-])c1O)C(O)(c1ccccc1)c1ccccc1,-89.3% (active)
15,Cc1ccc2cc(/C=N/Nc3ccc(C(=O)O)cc3)c(Cl)nc2c1,13.3%
16,Cc1ccc(OCC(=O)Oc2ccccc2[N+](=O)[O-])cc1,0.0069%
17,CC(C)C[C@@H]1Cc2[nH][nH]c(=O)c2[C@H](CCc2ccccc2)O1,-13%
18,CC(C)(C)NC(=O)C(CCc1ccccc1)n1c(=O)c(-c2ccccc2)nc2ccccc21 (stereo not drawn),-66.1% (active)
